Where “and” joins values, the source holds several entries; their conditions need not be identical. Equal values may be shown once. Inconclusive results are not listed. Calls of active or inactive are those of the source. Unless noted, calls follow the shape of the full dose curve.
Tests used:
[1] = target: Bile acid receptor (Homo sapiens) (UniProt Q96RI1); assay: qHTS assay for small molecule agonists of farnesoid X receptor signaling (AID 588527); settings: HEK293T FXR-UAS-bla, beta-lactamase ratio, 16 h; activation: active compounds read high;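 also: series mostly up to about 77 µM; 0% = vehicle basal and 100% = reference agonist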
Procedure, shortened: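 Agonist-mode beta-lactamase reporter in GeneBLAzer FXR-UAS-bla HEK293T cells, titration up to 92 uM, 16 h exposure at 37 C, CCF4 fluorescence. Response scaled to DMSO (0%) and 100 uM chenodeoxycholic acid (100%), then Hill-fitted for EC50 and efficacy.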

[2] = qHTS for Inhibitors of the Functional Ribonucleoprotein Complex (vRNP) of Lassa (LASV) Arenavirus: LASV Primary Screen - GLuc reporter signal (AID 1347082; calls by dose curve; tested in HEK293 reporter line; also: nearly all actives have a fitted effect of over 60% in size; also: potency is read from the fitted curve at half-maximal effect)
[3] = qHTS for Inhibitors of the Functional Ribonucleoprotein Complex (vRNP) of Lassa (LASV) Arenavirus: Viability assay - alamar blue signal for LASV Primary Screen (AID 1347083; calls by dose curve; tested in HEK293 reporter line; also: nearly all actives have a fitted effect of over 80% in size; also: potency is read from the fitted curve at half-maximal effect)
[4] = qHTS for Inhibitors of the Functional Ribonucleoprotein Complex (vRNP) of Lymphocytic Choriomeningitis Arenaviruses (LCMV): Viability assay - alamar blue signal for LCMV Primary Screen (AID 1347085; calls by dose curve; tested in HEK293 reporter line; also: nearly all actives have a fitted effect of over 80% in size; also: potency is read from the fitted curve at half-maximal effect)
[5] = target: Nucleoprotein (Lymphocytic choriomeningitis virus (strain Armstrong)) (UniProt P09992); assay: qHTS for Inhibitors of the Functional Ribonucleoprotein Complex (vRNP) of Lymphocytic Choriomeningitis Arenaviruses (LCMV): LCMV Primary Screen - GLuc reporter signal (AID 1347086); also: nearly all actives have a fitted effect of over 70% in size; also: potency is read from the fitted curve at half-maximal effect
[6] = target: Peroxisome proliferator-activated receptor delta (Homo sapiens) (UniProt Q03181); assay: qHTS assay for small molecule agonists of peroxisome proliferator-activated receptor delta signaling (AID 588534);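 also: 0% = DMSO basal wells and 100% = positive control agonist at 10 µM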
Procedure, shortened: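 Titration series tested in agonist mode on beta-lactamase reporter cells; 18 hrs at 37 C after a 5 hr pre-incubation. Readout: CCF4 fluorescence, 2 hrs RT. Hill equation gives EC50 and maximal response.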

[7] = target: Ubiquitin carboxyl-terminal hydrolase 1 (Homo sapiens) (UniProt O94782); assay: Inhibitors of USP1/UAF1: Pilot qHTS (AID 504865; active = well fitted curve in the direction sought with a large enough effect; an effect the other way counts as inactive or inconclusive;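 also: rhodamine fluorescence freed from ubiquitin-rhodamine substrate followed over time; top concentration of the series differs between compounds; % is scaled to controls: 0 for no effect and ±100 for the full control effect; nearly all actives have a fitted effect of over 35% in size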)
Procedure, shortened: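 1nM USP1/UAF1 + cpd, 15 min RT; start w/ Ub-Rho 150nM final; kinetic FL 480/540 nm, 6 reads q60 s. Buffer 50mM HEPES pH 7.8, 0.5mM EDTA, 1mM TCEP, 0.01% Tween-20, 0.1 mg/ml BSA.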

[8] = S16 Schwann cell PMP22 intronic element beta-lactamase assay (AID 624044); also: potency is read from the fitted curve at half-maximal effect; nearly all actives have a fitted effect of over 15% in size
Procedure, shortened: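 Beta-lactamase reporter under a PMP22 intronic regulatory element in stable S16 rat Schwann cells; 24 h compound exposure. 460 nm blue signal normalized between DMSO (0%) and potassium clavulanate, with 535 nm FRET tracking viability; curves classed by r2 and response.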

[9] = target: Alpha-galactosidase (Coffea arabica) (UniProt Q42656); assay: Counterscreen for Glucocerebrosidase Inhibitors: qHTS Assay for Coffee Bean alpha-Galactosidase at pH 5.9 (AID 998; active = well fitted curve in the direction sought with a large enough effect; an effect the other way counts as inactive or inconclusive;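 also: plate controls were uninhibited enzyme for no effect and no-enzyme basal signal for full effect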)
Procedure, shortened: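 In 50 mM citric acid pH 5.9 with 0.005% Tween-20, coffee bean enzyme hydrolyses 80 uM 4-MU alpha-D-galactopyranoside over 20 min at RT. Activity is normalized to controls; AC50 comes from Hill-modelled concentration-response data.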

[10] = Inducers of the Endoplasmic Reticulum Stress Response (ERSR) in human glioma: Validation (AID 504836; active = well fitted curve in the direction sought with a large enough effect; an effect the other way counts as inactive or inconclusive; also: 0% is about no effect)
Procedure, shortened: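 Stably transfected U87-MG human glioma cells carrying a GRP78-based luminescent sensor were seeded at 1000 cells/well, pin-dosed with compounds and incubated 16 h. Luciferase reagent was then added, and end-point luminescence was read after 10 min at room temperature.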

[11] = target: Alpha-galactosidase (Coffea arabica) (UniProt Q42656); assay: Counterscreen for Glucocerebrosidase Inhibitors: qHTS Assay for Coffee Bean alpha-Galactosidase at pH 4.5 (AID 957; active = well fitted curve in the direction sought with a large enough effect; an effect the other way counts as inactive or inconclusive;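 also: series mostly up to about 77 µM; plate controls were enzyme alone for no effect and no enzyme for full effect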)
Procedure, shortened: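 Fluorogenic read-out: 4-methylumbelliferone at Ex 365/Em 440 nm after NaOH/glycine stop (pH 10). Enzyme 2 nM, 4-MU-alpha-galactoside 80 uM, citrate buffer pH 4.5, 20 min RT; normalized to no-enzyme and enzyme controls.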

Sequence of Alpha-galactosidase (Coffea arabica) (Q42656 whole entry, looked up): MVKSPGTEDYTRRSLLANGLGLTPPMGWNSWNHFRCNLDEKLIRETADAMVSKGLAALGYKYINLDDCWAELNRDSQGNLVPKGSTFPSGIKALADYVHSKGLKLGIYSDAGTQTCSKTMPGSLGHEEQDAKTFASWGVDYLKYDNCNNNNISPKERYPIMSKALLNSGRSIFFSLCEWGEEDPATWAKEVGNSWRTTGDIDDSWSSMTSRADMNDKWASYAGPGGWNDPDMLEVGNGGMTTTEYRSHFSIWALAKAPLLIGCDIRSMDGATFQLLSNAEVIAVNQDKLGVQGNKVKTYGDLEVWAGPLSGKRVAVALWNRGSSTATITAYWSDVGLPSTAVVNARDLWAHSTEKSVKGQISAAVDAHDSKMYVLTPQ
Sequence of Bile acid receptor (Homo sapiens) (Q96RI1 whole entry, looked up): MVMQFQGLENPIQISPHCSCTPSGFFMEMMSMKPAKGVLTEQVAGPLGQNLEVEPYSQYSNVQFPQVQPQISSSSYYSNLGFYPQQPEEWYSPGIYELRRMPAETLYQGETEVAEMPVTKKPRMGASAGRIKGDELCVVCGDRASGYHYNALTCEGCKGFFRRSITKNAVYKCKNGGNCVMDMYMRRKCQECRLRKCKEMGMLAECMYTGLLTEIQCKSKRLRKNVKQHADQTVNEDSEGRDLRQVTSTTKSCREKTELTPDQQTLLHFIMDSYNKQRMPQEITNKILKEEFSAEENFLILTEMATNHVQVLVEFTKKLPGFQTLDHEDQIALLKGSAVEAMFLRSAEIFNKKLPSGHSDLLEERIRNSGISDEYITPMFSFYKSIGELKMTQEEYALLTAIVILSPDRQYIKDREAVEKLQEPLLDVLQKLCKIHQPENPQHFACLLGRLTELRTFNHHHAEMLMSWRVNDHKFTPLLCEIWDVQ
Sequence of Nucleoprotein (Lymphocytic choriomeningitis virus (strain Armstrong)) (P09992 whole entry, looked up): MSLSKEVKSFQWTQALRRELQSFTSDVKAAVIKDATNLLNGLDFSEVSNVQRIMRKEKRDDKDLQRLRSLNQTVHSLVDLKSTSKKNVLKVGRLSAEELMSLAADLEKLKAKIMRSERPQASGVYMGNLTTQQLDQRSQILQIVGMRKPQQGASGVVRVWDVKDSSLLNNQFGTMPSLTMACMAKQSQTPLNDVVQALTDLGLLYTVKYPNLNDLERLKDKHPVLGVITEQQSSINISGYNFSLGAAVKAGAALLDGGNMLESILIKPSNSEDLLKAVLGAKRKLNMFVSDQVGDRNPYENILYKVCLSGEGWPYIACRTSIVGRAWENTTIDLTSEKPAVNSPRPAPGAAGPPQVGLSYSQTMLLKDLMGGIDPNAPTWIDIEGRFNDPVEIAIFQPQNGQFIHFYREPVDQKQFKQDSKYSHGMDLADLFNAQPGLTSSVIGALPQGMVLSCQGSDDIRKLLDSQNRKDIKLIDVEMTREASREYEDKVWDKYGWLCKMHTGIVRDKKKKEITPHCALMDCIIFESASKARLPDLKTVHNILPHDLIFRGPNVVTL
Sequence of Peroxisome proliferator-activated receptor delta (Homo sapiens) (Q03181 whole entry, looked up): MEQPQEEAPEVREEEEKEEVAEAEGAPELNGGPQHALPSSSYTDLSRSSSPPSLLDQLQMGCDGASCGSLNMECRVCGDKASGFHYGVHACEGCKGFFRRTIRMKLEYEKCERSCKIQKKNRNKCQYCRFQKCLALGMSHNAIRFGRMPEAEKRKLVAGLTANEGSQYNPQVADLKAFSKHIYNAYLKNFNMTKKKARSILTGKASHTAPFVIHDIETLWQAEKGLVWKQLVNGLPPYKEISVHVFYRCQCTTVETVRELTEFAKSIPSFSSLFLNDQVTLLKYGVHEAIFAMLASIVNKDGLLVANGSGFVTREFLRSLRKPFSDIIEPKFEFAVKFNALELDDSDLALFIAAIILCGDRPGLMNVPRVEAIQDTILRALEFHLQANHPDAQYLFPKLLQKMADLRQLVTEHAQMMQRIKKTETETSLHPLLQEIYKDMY
Sequence of Ubiquitin carboxyl-terminal hydrolase 1 (Homo sapiens) (O94782 whole entry, looked up): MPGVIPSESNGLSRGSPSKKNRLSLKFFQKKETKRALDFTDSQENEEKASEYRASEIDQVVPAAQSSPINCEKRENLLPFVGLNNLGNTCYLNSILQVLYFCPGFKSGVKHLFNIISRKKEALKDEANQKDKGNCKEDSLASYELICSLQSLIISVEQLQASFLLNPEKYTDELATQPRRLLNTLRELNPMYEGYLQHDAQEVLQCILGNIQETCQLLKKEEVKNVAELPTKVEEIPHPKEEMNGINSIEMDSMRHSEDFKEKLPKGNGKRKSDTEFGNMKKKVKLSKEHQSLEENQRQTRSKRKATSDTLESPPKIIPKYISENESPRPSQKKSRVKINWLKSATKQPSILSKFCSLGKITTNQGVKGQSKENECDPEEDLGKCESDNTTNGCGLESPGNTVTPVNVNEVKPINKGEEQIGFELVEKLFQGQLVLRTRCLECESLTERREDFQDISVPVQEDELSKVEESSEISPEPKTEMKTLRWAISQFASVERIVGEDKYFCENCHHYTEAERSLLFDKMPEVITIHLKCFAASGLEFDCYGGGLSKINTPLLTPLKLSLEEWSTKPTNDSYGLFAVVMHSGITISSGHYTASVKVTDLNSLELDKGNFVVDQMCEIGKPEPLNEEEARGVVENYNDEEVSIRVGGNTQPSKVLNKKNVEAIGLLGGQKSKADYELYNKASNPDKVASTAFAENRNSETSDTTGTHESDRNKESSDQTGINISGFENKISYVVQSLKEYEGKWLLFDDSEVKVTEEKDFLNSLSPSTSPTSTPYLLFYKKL

COCCOCCOCCOC
inactive: activation [1] 4.16% | Potency [2] | Potency [3] | Potency [4] | Potency [5]

CCCCCC1CCC(=O)O1 (configuration not stated)
inactive: activation [1] 0.301% | Potency [6] | Potency [2] | Potency [3] | Potency [4] | Potency [5]

CC[C@H]1CN2CCc3cc(OC)c(OC)cc3[C@H]2C[C@@H]1C[C@@H]1NCCc2cc(OC)c(OC)cc21
active: Potency [8] 562 nM | Potency [2] 385 nM | Potency [3] 432 nM | Potency [4] 544 nM | Potency [5] 432 nM
inactive: Potency [7]

CCCCCCCCCCCCCCCCCC(N)=O
inactive: activation [1] 1.8% | Potency [6] | Potency [2] | Potency [3] | Potency [4] | Potency [5]

N=C(N)SCCc1ccc(CCSC(=N)N)cc1
inactive: outcome [9] | outcome [10] | Potency [2] | Potency [3] | Potency [4] | Potency [5]

Brc1ccc([C@H]2CN3CCSC3=N2)cc1
inactive: outcome [11] | outcome [9] | outcome [10] | Potency [2] | Potency [3] | Potency [4] | Potency [5]

c1ccc2c(c1)ccc1ccccc12
inactive: activation [1] -5.28% and 1.03% | Potency [6] | Potency [2] | Potency [3] | Potency [4] | Potency [5]

Reference: PubChem BioAssay (NCATS)
